# Assay outcomes as filed in PubChem.
# NPR1 antag: blocks ANP-stimulated signaling of human Npr1 receptor. 1.6% of 76,000 active. Potency, µM (highest dose often 46.3 µM), for inactives: at the top dose activity change, negative = inhibition, usual class: inhibitors. P16066. HEK293 hNpr1 GloSensor cGMP, ANP-stimulated luminescence; calls by dose curve; further: nearly all actives have a fitted effect of over 60% in size
#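 HEK293 cells stably expressing human Npr1 and cGMP GloSensor pGS-40F, loaded 2 h with 2% GloSensor reagent, given compound 30 min at room temperature. Luminescence read before and 20 min after 0.1 nM hNppA.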
# NIH3T3 tox: kills NIH 3T3 cells; NIH 3T3 viability, CellTiter-Glo ATP luminescence, 48-72 h; Potency, µM (doses to about 96.7 µM), for inactives: top-dose activity change, negative = cytotoxicity, hits mostly inhibitors; 4.3% of 94,000 active; further: nearly all actives have a fitted effect of over 55% in size
#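 First NIH 3T3 cells are plated at 400 cells/well; next compound is pinned in; then plates incubate 48 or 72 hr at 37 °C; finally CellTiter-Glo is added and luminescence read after 10 min.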
# HEK293 tox: HEK 293 cell cytotoxicity | AID 1345083 | 6.6% of 94,000 active | HEK 293 viability, ATP luminescence (CellTiter-Glo), 48-72 h | Potency, µM (series often up to 115 µM), inactives show at the top dose activity change, negative = cytotoxicity, usual class: inhibitors; further: nearly all actives have a fitted effect of over 60% in size
#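 Cells seeded first (HEK 293, 250 cells/well), then compound added by pintool. Incubation ran 48 or 72 hr at 37 degree Celsius. CellTiter-Glo was added and luminescence imaged after 10 min at room temperature.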
# FLuc inh: inhibitors of firefly (Photinus pyralis) luciferase | purified P. pyralis luciferase, luminescence, biochemical | Potency, µM (highest dose often 115 µM), actives largely listed as inhibitors | 2.5% of 76,000 active | AID 1347043; further: nearly all actives have a fitted effect of over 65% in size
#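 Inhibitors were tested against purified firefly luciferase in a biochemical, low-substrate format (both substrates at 10uM) and luminescence measured with a CCD imager.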
# * = called active by the depositor; i = inactive; ? = inconclusive; · = no result shown; ! = not confirmed by another sample; [ ] = another dose, or the depositor's remark. Hits are enriched below; roughly 11% of the tested compounds scored in any of these assays. Unless noted, the call rests on the fitted dose curve; in most records, active means well fitted curve in the direction sought with a large enough effect; inconclusive means small, poorly fitted or top-dose-only effect, or another doubt; inactive means no such curve, though single readings can be large; an effect the other way counts as inactive or inconclusive. On the % scale 0 is the no-effect control and ±100 the full control effect; potency means the concentration at half of the fitted maximal effect.
SMILES,NPR1 antag,NIH3T3 tox,HEK293 tox,FLuc inh
C[C@H]1CN(C(=O)c2ccc(F)cc2)C[C@@H]1c1nc(-c2ccccc2)no1,-24%,?,?,i
COc1ccccc1C(=O)N1CCCN(c2cc(-c3ccc(Cl)cc3)[nH]n2)CC1,?,?,?,i
O=C(NC1CC1)[C@@H]1CN(Cc2c(F)cccc2Cl)C[C@H]1CO,-12%,-30%,-19%,i
CC(C)(C)CC(=O)N1CCC(N2C(=O)C(O)C23CCCCC3)CC1 (stereo not drawn),6%,-14%,-22%,i
CC(C)(Oc1nn(Cc2cccc(Cl)c2)c2ccccc12)C(=O)NCc1cnccn1,-23%[70.6 µM],?,89µM*,i
Cc1csc(NC(=O)C2c3ccccc3C(=O)N(Cc3ccccc3)C23CCCC3)n1 (stereo not drawn),-21%,-17%,?,i
COc1ccccc1-c1cc(N2CCN(c3ccccn3)CC2)c2onc(C)c2n1,-3%[70.6 µM],?,?,i
COCC(=O)N1CCN(C(=O)c2cccc(-c3cccc(OC)c3)c2)CC1,·,-17%,-21%,·
Cc1ccc(C(CC(=O)N2CCN(c3ccc([N+](=O)[O-])cc3)CC2)c2cn(C)c3ccccc23)cc1 (stereo not drawn),0%,-23%,?,i
O=C(O)CCn1ncc2cc(OCC3CCN(c4ncccn4)CC3)ccc21,3%[70.6 µM],50µM*,-11%[172 µM],63µM*
CC(C)N[C@H]1C[C@@H](Cc2cc(COc3ccccc3)on2)C1(C)C,-1%[70.6 µM],50µM*,63µM*,i
CN(C)S(=O)(=O)N1CCC2(CC1)CC(=O)N(C/C=C/c1ccccc1)C2,-7%,?,2%,i
Cn1ncc2c(C(=O)NCc3cccs3)cc(-c3ccc(Cl)cc3Cl)nc21,·,?,40µM*,·
O=C(c1cc(Cl)ccc1F)N1CCC[C@H]1c1nc(-c2ccc(F)cc2)no1,-13%,?,79µM*,i
O=C(Nc1cccnc1)c1nc2c(o1)CCN(Cc1cccs1)CC2,-19%[70.6 µM],?,89µM*,?
CC1=C[C@@H](CN2CCOCC2)[C@H](C(C)C)C[C@H]1Cc1nnc(-c2ccc(N(C)C)cc2)o1,-26%,?,?,i
COc1cc(NC(=O)N2CCC3(CC2)SCC(=O)N3Cc2ccco2)cc(OC)c1,-3%,?,-20%,i
O=C(N[C@H]1CCN2C(=O)c3ccc(Cl)cc3NC(=O)[C@H]12)c1cccs1,1%[70.6 µM],89µM*,-7%[172 µM],i
COc1ccccc1-c1ccc(CN2CCCC(c3nc4ccc(F)cc4c(=O)[nH]3)C2)cc1 (stereo not drawn),?,40µM*!,35µM*!,i
COCC(=O)NC1CCN(Cc2cccc(-c3ccccc3OC)c2)CC1,·,-21%,i,·
COc1ccc(C(=O)N2CCCC(c3nc(CCOCC4CCCC4)no3)C2)cc1F (stereo not drawn),?,?,45µM*,i
CCCCNC(=O)CC(c1cccc2c1OCO2)c1c[nH]c2c(CC)cccc12 (stereo not drawn),-13%,?,45µM*,i
O=C(c1cn2cc(-c3cccc(C(F)(F)F)c3)sc2n1)N1CCCCC1,·,-17%,-1%,·
Cc1ccc(C(=O)N[C@H]2CO[C@H]3[C@@H]2OC[C@@H]3Nc2nccc(C(C)(C)C)n2)cc1,?,?,63µM*,?
CCOc1ccc(NC(=O)Cn2c(Nc3cc(C)cc(C)c3)nc(C)cc2=O)cc1,-27%,32µM*,?,i
COc1ccc(CNC(=O)C2CCCN(c3nccc(Nc4ccc(OC)cc4)n3)C2)cc1 (stereo not drawn),·,?,28µM*,·
Cc1noc(-c2cn(C3CCN(C(=O)c4ccc(F)c(Cl)c4)CC3)nn2)n1,-1%,?,-14%,i
O=C(c1ccn[nH]1)N1CC=C(c2cnc3cnc(-c4ccccc4)cn23)CC1,-1%[70.6 µM],22µM*,-21%[172 µM],i
COc1cccc(NC(=O)c2ccc3c(c2)NC(C)(CNc2ccccc2)CO3)c1 (stereo not drawn),?,28µM*,40µM*,?
CCS(=O)(=O)c1ccc2oc([C@H]3CCN(Cc4c[nH]c5ccccc45)C3)nc2c1,-10%[70.6 µM],?,?,i
